From PubChem BioAssay AID894 (National Center for Advancing Translational Sciences (NCATS), 2007)
Several values for one entry are separate records, joined by “and”; a condition that tells them apart may be missing. Equal entries are not always repeated. About 6,500 (4.3%) of roughly 150,000 compounds were called active. Not shown: some 12% with an inconclusive outcome. The call rests on the fitted dose curve; in most records, active means well fitted inhibition curve with a large enough effect (not every such curve was filed as active); inconclusive means small, poorly fitted or top-dose-only effect, or another doubt; inactive means no such curve, though single readings can be large or run the other way. The entries come from a sample that favours actives as a whole.

Biological target: 15-hydroxyprostaglandin dehydrogenase [NAD(+)] (Homo sapiens) (UniProt P15428)
Experiment: qHTS Assay for Inhibitors of HPGD (15-Hydroxyprostaglandin Dehydrogenase)
Settings: purified HPGD, NADH fluorescence kinetic, PGE2 substrate; activity change, negative = inhibition: active compounds read low
Source text: Human 15-Hydroxyprostaglandin dehydrogenase (HPGD) catalyzes the inactivation of prostaglandin E2, and plays a major role in cancer biology by antagonizing the oncogenic potential of cyclooxygenase type 2 (COX2). Assays are available, based on absorbance/fluorescence increase of NADH with the substrate 15-OH prostaglandin E2. References 1. Myung SJ, Rerko RM, Yan M, Platzer P, Guda K, Dotson A, Lawrence E, Dannenberg AJ, Lovgren AK, Luo G, Pretlow TP, Newman RA, Willis J, Dawson D, Markowitz SD. 15-Hydroxyprostaglandin dehydrogenase is an in vivo suppressor of colon tumorigenesis. […] 2. Yan M, Rerko RM, Platzer P, Dawson D, Willis J, Tong M, Lawrence E, Lutterbaugh J, Lu S, Willson JK, Luo G, Hensold J, Tai HH, Wilson K, Markowitz SD. 15-Hydroxyprostaglandin dehydrogenase, a COX-2 oncogene antagonist, is a TGF-beta-induced suppressor of human gastrointestinal cancers. Proc Natl Acad Sci U S A. 2004 Dec 14;101(50):17468-73. 3. Yang L, Amann JM, Kikuchi T, Porta R, Guix M, Gonzalez A, Park KH, Billheimer D, Arteaga CL, Tai HH, Dubois R, Carbone DP, Johnson DH. Inhibition of Epidermal Growth Factor Receptor Signaling Elevates 15-Hydroxyprostaglandin Dehydrogenase in Non-Small-Cell Lung Cancer. Cancer Res. 2007 Jun 15;67(12):5587-5593. Inhibition of HPGD activity was screened by utilizing prostaglandin as an electron donor and NAD+ as an electron acceptor/cofactor. An increase in the fluorescence intensity due to conversion of NAD+ to NADH was used to measure the enzyme activity. NIH Chemical Genomics Center [NCGC] Structural Genomics Consortium [SGC]
Buffer: 50 mM Tris-HCl, 0.01% Tween 20, pH 8. Enzyme Buffer: 50 mM Tris-HCl, 0.5 mM NAD+ and 0.01% Tween 20, pH 8. Reagents/Controls: Buffer in columns 3 and 4 as negative control (no enzyme). Substrate/cofactor solution: 1 mM NAD+ and 30 uM prostaglandin (Sigma, prostaglandin E2, # P5640) final concentrations dispensed throughout the plate. Enzyme: 20 nM HPGD final concentration in columns 1, 2, 5-48. Column 1 and 2 is neutral (100% activity). A titration of control inhibitor GW5074 (G6416 Sigma-Aldrich, St. Louis, MO) top concentration 10 mM in DMSO, then 1:2 dilution for a total of 16 concentrations in duplicate) was pin-transferred into column 2. Assay Steps: Three uL of enzyme were dispensed to 1536-well Greiner black solid bottom plates. Compounds and control inhibitor (23 nL) were transferred via Kalypsys PinTool. The plates were incubated for 15 min at room temperature, and then 1 uL of substrate/cofactor solution was added to start the reaction. The plates were immediately transferred to and read 5 times every 30 seconds on ViewLux High-throughput CCD imager (Perkin-Elmer) using 360 nm excitation and 450 nm emission fluorescence protocol. The fluorescence intensity difference between the last and the first time points was used to compute reaction progress.
On the % scale 0 is the no-effect control and ±100 the full control effect; potency means the concentration at half of the fitted maximal effect.

15-hydroxyprostaglandin dehydrogenase [NAD(+)] (Homo sapiens), sequence (P15428 whole entry, looked up): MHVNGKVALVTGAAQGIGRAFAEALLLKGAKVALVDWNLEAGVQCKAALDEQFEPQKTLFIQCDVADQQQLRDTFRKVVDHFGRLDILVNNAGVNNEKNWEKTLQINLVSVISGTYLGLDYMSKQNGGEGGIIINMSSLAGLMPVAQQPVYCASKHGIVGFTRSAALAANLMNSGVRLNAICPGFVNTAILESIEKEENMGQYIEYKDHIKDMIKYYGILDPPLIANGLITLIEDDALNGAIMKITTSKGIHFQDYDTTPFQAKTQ

SMILES	activity change, negative = inhibition	Potency
CC(=O)NBr	-7.45% (inactive)	–
c1ccc(Cc2nn3c(Cn4cnc5ccccc54)nnc3s2)cc1	–	7.08 µM (active)
CCN1C[C@]2(C)CC[C@H](O)[C@@]34[C@@H]5CC6[C@@H](OC)C[C@@](O)([C@@H]5[C@@H]6O)[C@H](C[C@@H]23)[C@H]14	-6.3% (inactive)	–
C=CCN1CCC23c4c5ccc(O)c4O[C@H]2C(=O)CC[C@@]3(O)C1C5 (stereo partly specified)	-13.3% (inactive)	–
CCC/C(=N\O)c1c[nH]c2ccccc12	-17.4% (inactive)	–
CNCC[C@H](Oc1ccc(C(F)(F)F)cc1)c1ccccc1	-9.03% (inactive) and -8.03% (inactive) and -3.66% (inactive)	–
O=C(OCC1O[C@@H](OC(=O)c2cc(O)c(O)c(O)c2)[C@@H](OC(=O)c2cc(O)c(O)c(O)c2)[C@@H](OC(=O)c2cc(O)c(O)c(O)c2)[C@@H]1OC(=O)c1cc(O)c(O)c(O)c1)c1cc(O)c(O)c(O)c1 (stereo partly specified)	–	10 µM (active)
Cc1ccc(Cn2c(C)c3cnn(CC(=O)N4CCC5(CC4)OCCO5)c(=O)c3c2C)cc1	-21.8% (inactive)	–
Clc1ccc([C@@H]2C[C@H]3CC[C@@H]2N3)cn1	0.221% (inactive)	–
COC(=O)c1ccc2[se]c(CC3CCCCC3)c(I)c2c1	-2.23% (inactive)	–
COc1cc(C(c2c(O)c3ccccc3oc2=O)c2c(C)n(C)n(-c3ccccc3)c2=O)ccc1O (stereo unspecified)	-3.16% (inactive)	–
CCC(=NCc1ccco1)c1c(O)n(Cc2ccccc2)c(=O)[nH]c1=O	–	15.8 µM (active)
Cc1ccc(N2C(=O)NC(=O)C(CCc3ccncc3)(Cc3cccc(Cl)c3Cl)C2=O)cc1 (stereo unspecified)	-5.28% (inactive)	–
NCC[Se][Se]CCN	–	2.82 µM (active)
C1CC[C@H]([C@@]23C[C@H](C[C@H]4CCCN[C@H]42)[C@@H]2CCCCN2C3)NC1	-4.36% (inactive)	–
CC(=O)NC(=O)NC(C)Cc1ccccc1 (stereo unspecified)	-9.28% (inactive)	–
C[C@H](Br)C(=O)N[C@H](CO)C(=O)O	-10.5% (inactive)	–
CCCC[N+]1(C)C2CC(OC(=O)C(CO)c3ccccc3)CC1C1OC12 (stereo unspecified)	-2.83% (inactive)	–

SMILES	activity change, negative = inhibition	Potency
CCCCCCCCc1[se]c2ccccc2c1Br	1.04% (inactive)	–
Cc1ccc(N(C)C(=O)Oc2cccc3ccc(C)nc23)cc1	-1.1% (inactive)	–
Cc1cccc(-n2c(C)nc3cc(C(=O)N4CCC5(CC4)OCCO5)ccc32)c1	–	14.1 µM (active)
CCCCn1c(O)c(C(CC)=NCc2ccco2)c(=O)[nH]c1=O	1.83% (inactive)	–
CCN(CC)C(=O)c1ccc(NC(=O)c2cc(-n3cnnc3)ccc2Cl)cc1	–	1.41 µM (active)
CCN1C[C@@]2(COC)CC[C@H](OC)[C@]34[C@@H]1[C@]1(OCO[C@@]15C[C@@H](OC)C1C[C@H]3[C@H]5[C@@H]1OC)[C@H](O)[C@@H]24	-0.114% (inactive)	–
O=c1c2ccccc2nc(-c2ccc(Cl)cc2Cl)n1-c1ccncc1	-1.06% (inactive)	–
CCCCC/C=C\C/C=C\C/C=C\C=C\[C@H](CCCC(=O)O)OO	-9.41% (inactive)	–
Clc1cccc(Cl)c1Cl	-10.3% (inactive)	–
Cc1cccc([C@H](C)c2cnc[nH]2)c1C	-10.2% (inactive)	–
O=c1c2ccccc2nc(-c2ccco2)n1-c1ccc(Br)cn1	-7.61% (inactive)	–
Cc1ccnc(-n2c(C)cc(/C=C3\C(=O)NC(=S)N(C)C3=O)c2C)c1	–	20 µM (active)
CC(C)(O)/C=C\C(=O)[C@](C)(O)[C@H]1[C@H](O)C[C@]2(C)[C@@H]3CC=C4[C@@H](C=C(O)C(=O)C4(C)C)[C@]3(C)C(=O)C[C@@]12C	-9.86% (inactive)	–
N[C@H](Cc1o[nH]c(=O)c1Cl)C(=O)O	0.654% (inactive)	–
C[C@@]12CCC3C(CC[C@@H]4CC(O)CC[C@@]34C)C1CCC2O (stereo partly specified)	-3.43% (inactive)	–
Fc1ccc(C(OCCN2CCN(C/C=C\c3ccccc3)CC2)c2ccc(F)cc2)cc1	-13.4% (inactive)	–
OC(Cn1c2ccccc2c2ccccc21)C[n+]1ccccc1 (stereo unspecified)	-3.99% (inactive)	–
CC(C)N(CC#CCC1(O)c2ccccc2-c2ccccc21)C(C)C	-8.59% (inactive)	–
